# PubChem BioAssay AID1273 (Columbia University Molecular Screening Center, 2008)
# Hit rate of the full screen: of about 130,000 compounds, about 1,200 (0.92%) were called active.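 The calls were made as follows: active = inhibition above the mean plus 3 SD, with well images judged a real hit on visual review (cut at about 60% in these data, passing the limit was not always enough); inconclusive = inhibition over the cutoff but images rejected on review; inactive = inhibition not above the cutoff.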 Only a selection was taken, and actives are over-represented in it overall.
# Assay: insulin gene promoter suppression in islet cells – imaging, TRM-6 cells (human fetal islet line), eGFP reporter, cell count, primary screen (AID 1273;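 as to normalized cell count: cells exposed to compound for 48 h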)
# Conditions: at 2 µM, reporter expression induced with tamoxifen; inhibition: stronger effect = higher value; normalized cell count: measured here: cell count, toxicity
Structure (SMILES),inhibition,normalized cell count
O=C(Nc1nnc(SCc2ccccc2)s1)c1ccco1,0% (inactive),86.4%
COCc1cc(C(C)=O)ccc1OC,30.8% (inactive),97.5%
Cc1cccc(Cn2c(N3CCN(c4ccccc4)CC3)nc3c2c(=O)n(C)c(=O)n3C)c1,-28.1% (inactive),82.7%
Cc1cc2nnc(SCC(=O)N3CCN(c4ccccc4)CC3)n2c(N)n1,74.3% (active),82.1%
Cc1nn(-c2ccccc2)c(Cl)c1/C=C/C(=O)c1ccc(O)cc1,-70.4% (inactive),111%
C1CC1Cc1noc(CN2CCN(CC3CC3)CC2)n1,0% (inactive),97.5%
COC(=O)c1cc(C)sc1NC(=O)CC1Nc2ccccc2NC1=O (centres undefined),40.5% (inactive),145%
O=c1c([N+](=O)[O-])cccn1Cc1ccc(F)cc1Cl,73.3% (active),83.1%
Cc1cccc(N(C(=O)c2ccc(CN3CCOCC3)o2)C(C(=O)NC2CCCCC2)c2ccc(F)cc2)c1 (centres undefined),87.5% (active),98.6%
COc1cccc(NC(=O)C2CCCN2C(=O)OCc2ccccc2)c1 (centres undefined),-34.4% (inactive),106%
CCOC(=O)Cn1nnnc1C,26.7% (inactive),95.5%
CC1Cc2ccccc2N1S(=O)(=O)c1c(N)n(C)c(=O)n(C)c1=O (centres undefined),-66.7% (inactive),73.2%
O=C(CSc1nnnn1-c1ccc2c(c1)CCC2)Nc1ccc2c(c1)OCCO2,28.6% (inactive),88.2%
O=[N+]([O-])c1ccc(N2CCN(S(=O)(=O)c3ccc4ccccc4c3)CC2)cc1NCc1ccco1,-18.5% (inactive),121%
Cc1ccc(Cl)c(NC(=O)CN2CCN(C=O)CC2)c1,-71.4% (inactive),117%
CCOC(=O)c1ccc(NC(=O)C2CC(=O)Nc3nc4ccccc4n32)cc1 (centres undefined),-36.4% (inactive),131%
Cc1ccc(Nc2nnc(SCc3ccccc3)s2)cc1,100% (active),9.38%
COc1ccccc1C1=Nc2cccc3cccc(c23)N1,-6.67% (inactive),113%
CCCOc1ccc(NC(=O)C2CCCNC2=O)cc1 (centres undefined),5.71% (inactive),82.1%
CS(=O)(=O)N1CCc2cc(C(=O)Nc3ccccc3)ccc21,43.6% (inactive),103%
Clc1ccc(-c2csc(-c3ccncc3)n2)cc1,-16.7% (inactive),49.8%
COCn1c(COc2ccccc2)nc2ccccc21,30% (inactive),132%
Cc1nc([N+](=O)[O-])c(NCCCO)n1Cc1ccccc1,50% (inactive),125%
CCSC1=NCCN1S(=O)(=O)c1ccc(F)cc1,7.69% (inactive),130%
CC(Sc1nnnn1C)C(=O)NC(=O)NC1CCCCC1 (centres undefined),36.4% (inactive),91.5%
O=C(CCN1CCN(C/C=C/c2ccccc2)CC1)Nc1cccc(F)c1,-57.1% (inactive),154%
COc1ccc([N+](=O)[O-])cc1NC(=O)COC(=O)/C=C/c1ccco1,-14.3% (inactive),128%
